Assay outcomes deposited in PubChem BioAssay by National Center for Advancing Translational Sciences (NCATS).
Many of the other results were omitted from the sample, so hits are more common in it than they were.
Pf Dd2 inh: qHTS Primary assay for Inhibitors of Plasmodium falciparum Dd2 growth in vitro | P. falciparum Dd2 growth, SYBR Green, 72 h | Potency, µM (titrated, usually from 28.9 µM), hits mostly inhibitors | hit rate 4.3% among 120,000; active means well fitted inhibition curve with a large enough effect; further: nearly all actives have a fitted effect of over 65% in size
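Infected erythrocytes (Dd2, 0.3% parasitemia, 2.5% hematocrit final) are added to compound in RPMI-1640/Albumax II medium, grown 72 h at 37C in low oxygen, then lysed with saponin/Triton-X containing SYBR Green and read by fluorescence.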
Hits are given with their value; – = inactive.

SMILES	Pf Dd2 inh
COc1cccc(CN2CCC3(CC2)C(=O)NCN3Cc2ccc(Cl)cc2)c1	–
O=C(CC1COCCN1)N(CCc1c[nH]c2ccccc12)C1CCCCC1 (stereo not drawn)	8.9µM
CCc1nc2c(c(-c3ccc(Cl)cc3)n1)CN(C(=O)c1ccccc1)CC2	–
CN(Cc1cccnc1)c1nc2c(c(=O)[nH]1)CCN(Cc1ccc(F)cc1Cl)CC2	2.8µM
Cc1cccnc1NC(=O)Cn1nc2c(cc1=O)CCCCC2	–
Cc1cc(C)n(-c2cccc(CN(C)C(=O)C3CCC(=O)N(Cc4ccccn4)C3)c2)n1 (stereo not drawn)	–
CCOC(=O)C1CCN(C(=O)c2coc(COc3cccc(F)c3)n2)CC1	–
CN(C)C(=O)c1cccnc1OC1CCN(S(=O)(=O)c2cc(F)cc(F)c2)C1 (stereo not drawn)	–
CCn1nccc1C(=O)NCCC1CCN(C(=O)Nc2ccccc2)CC1	–
COc1ccc(Cl)cc1NC(=O)c1cc2nc(-c3ccc(C)cc3)cc(C(F)(F)F)n2n1	–
O=C(c1ccc2c(c1)N(Cc1ccccc1F)C(=O)c1ccccc1S2=O)N1CCC(Cc2ccccc2)CC1 (stereo not drawn)	–
O=C(c1cc(F)cc(F)c1)N1CCC(Cc2nc(-c3ccccc3)no2)CC1	–
O=C(O)COCC(=O)N1CC[C@H]2COC(=O)N2c2cc(F)ccc2C1	–
O=C1NC2(Cc3ccccc31)CN(C(=O)C1CCCCC1)C2	–
COc1ccc(C(=O)N2CCCN(C)c3ccccc32)c(C)c1	–
CCOC(=O)c1ccc(N2C(=O)c3n[nH]c(-c4cccs4)c3C2c2ccc(O)c(OC)c2)cc1 (stereo not drawn)	–
Cc1ccc(S(=O)(=O)NCCc2nnc3ccc(SCc4ccccc4C)nn23)cc1	7.9µM
CC(=O)N1CCC(N[C@H]2C[C@@H](Cc3cc(CN(C)Cc4ccccc4)on3)C2(C)C)CC1	–
Cc1nc(C)c(C(=O)N2CCOCC2CC(=O)NCc2cccnc2)s1 (stereo not drawn)	–
Cc1cccc(OCCCCn2c(C3CC(=O)N(c4ccccc4Cl)C3)nc3ccccc32)c1 (stereo not drawn)	3.16µM
Cc1noc(C)c1-c1cc(-c2ccc3c(c2)C(=O)NC3)cn2cncc12	–
CCN(CC)Cc1nc(C2(O)CCN(C3CCCC3)CC2)cs1	–
CCOc1ccc(NC(=O)C(NS(=O)(=O)c2cccc3nsnc23)c2ccccc2)cc1 (stereo not drawn)	–
O=C(Cn1c(=O)n(Cc2ccc(C(=O)NCc3ccccc3Cl)cc2)c(=O)c2ccccc21)Nc1ccc(F)cc1	–
O=C(NCCOc1ccccc1)C1CN(c2ccc(Cl)cc2)C(=O)N1 (stereo not drawn)	–
SMILES	Pf Dd2 inh
O=C(Nc1ccc2ncnc(N3CCCCC3)c2c1)c1cc(F)ccc1F	–
COc1ccc(-c2cc(C(=O)NCc3ccc(C)cc3)c3cc(C(C)C)ccc3n2)cc1	–
CCOC(=O)C1CCCN(C(=O)Cn2ncc3c(C)n(Cc4ccc(Cl)cc4)c(C)c3c2=O)C1 (stereo not drawn)	–
COCCNC(=O)c1ccc(OC2CCN(C(=O)[C@@H](C)N)CC2)c(Cl)c1	–
Cc1ccc(Cn2c(=O)n(CC3CCC(C(=O)N4CCOCC4)CC3)c(=O)c3sccc32)cc1 (stereo not drawn)	–
Cc1ccc(C(=O)CCc2nc(C3CC(=O)N(C4CCCCC4)C3)no2)cc1 (stereo not drawn)	–
O=C(c1ccc(N2CCC(NCC(c3ccccc3)c3ccccc3)CC2)cc1)N1CCCC(O)C1 (stereo not drawn)	11µM
C=CCNC(=O)C1CC(c2ccccc2F)=NO1 (stereo not drawn)	–
COCCN1C(=O)c2cccn2CC1CN (stereo not drawn)	–
CC(C)CCN1C(=O)CC[C@]2(C(=O)NC3CC3)CCCC[C@@H]12	–
Cc1nonc1CC(=O)N1CCCC(c2n[nH]c(=O)n2-c2ccccc2)C1 (stereo not drawn)	–
COC(=O)c1scc(-c2ccc(C)cc2)c1S(=O)(=O)N1CCN(c2ccc(C)cc2C)CC1	–
CNc1nc2c(c(C(=O)N3CCCC3)n1)CN(C(=O)C(C)n1cc(C)cn1)CC2 (stereo not drawn)	–
CS(=O)(=O)N1CCCN(C(=O)C2CCOCC2)CCNC(=O)CC1c1ccccc1 (stereo not drawn)	–
O=C(Cc1ccccc1)N1CCC2(CNS(=O)(=O)c3cccnc3O2)C1 (stereo not drawn)	–
O=C1NCCCCCCN(C(=O)c2ccccn2)[C@H]2CCC[C@@H]12	–
CCOC(=O)c1c(C)oc2nc(C)nc(Nc3cccc(OC)c3)c12	–
O=[S+]1([O-])NC2(CCCN(Cc3cccc(C(F)(F)F)c3)C2)COc2ccccc21 (stereo not drawn)	–
CCC(=O)N1C[C@@H]2CCCN3CCC[C@@H]([C@H]23)[C@H]1CCCC(=O)Nc1ccccc1	–
CCCSc1ncc(CN2CCCC3(CCNC3)C2)cn1 (stereo not drawn)	–
O=C(c1ccccc1)N1CC(Oc2ccc(F)cc2F)C1	–
COC1CN(c2cccc(F)c2)C12CCN(C(=O)NC(C)(C)C)CC2 (stereo not drawn)	–
CCCc1nc(C(=O)N2CCC3(CC2)C(=O)N(C)c2ccccc23)cs1	–
COc1ccc(Cl)cc1NC(=O)c1c(NCc2cccnc2)sc2c1CCCC2	11µM
N#Cc1ccc(CN2CCC3(CC2)COc2ccccc2NC3=O)cc1	10µM
SMILES	Pf Dd2 inh
CS(=O)(=O)N(C[C@H]1O[C@@H](CC(=O)NC2CC2)[C@H](O)[C@@H]1O)C[C@H]1O[C@@H](CC(=O)NC2CC2)[C@H](O)[C@@H]1O	–
O=C(c1cc2n(n1)CC(c1ccc(Cl)cc1)OC2)N1CCN(c2ccccc2)CC1 (stereo not drawn)	–
O=C(NCc1ccccc1)C1COC2(CCN(C(=O)c3ccccc3F)CC2)N1C(=O)c1ccco1 (stereo not drawn)	–
O=C(N[C@@H]1CN(Cc2cc(F)cc(F)c2)C[C@H]1CO)c1ccccc1	10µM
O=C(CCc1conc1-c1ccc(F)cc1)NCc1cccc(Br)c1	–
CCCN(CCC)CCCNC(=O)c1cc2c(-c3ccc(Cl)cc3)nn(C)c2s1	8.9µM
O=C(c1ccoc1)N1CCC(c2noc(CO)n2)C1 (stereo not drawn)	–
COc1ccc(CC(=O)NCc2ccc3c(c2)CCN3C(=O)c2ccccc2)cc1OC	–
Cc1cnc(C2CC2)n1CCNC(=O)C(C)C	–
CC(C)c1ccc(OCC(=O)c2ccc3c(c2)N(CCCC(=O)N2CCOCC2)C(=O)CO3)cc1	13µM
Cc1ccc(C)c(N2CCN(CCCNc3ncnc4onc(-c5ccc(Cl)cc5)c34)CC2)c1	–
Cc1nnc2n1CCC(NC(=O)Cc1c[nH]c3ccccc13)CC2 (stereo not drawn)	–
Cc1ccc(NC(=O)N2CCC3(CC2)Oc2ccccc2C(=O)N3Cc2ccc(F)cc2)cc1	11µM
O=C(c1cccc(F)c1)N1CCC(Oc2cccnc2)C1 (stereo not drawn)	–
CC(=O)Nc1ccc(Nc2ncnc3c2c(-c2ccccc2)cn3-c2ccccc2)cc1	–
CNC(=O)[C@@H]1C[C@@H](n2cc(CN(C)C(=O)Nc3ccccc3)nn2)CN1	–
Cc1nc(CCNC(=O)Cc2ccsc2)no1	–
O=C1CCN(Cc2ccncc2)CCCC(C(=O)NCc2cccnc2)CCN1 (stereo not drawn)	–
Cc1ccc(CN2CCC(CNC(=O)c3cc4ccc5cccnc5c4[nH]3)CC2)cc1	3.55µM
Cc1noc(C)c1CCC(=O)NC1CCCc2c1[nH]c1ccc(F)cc21 (stereo not drawn)	11µM
CCOc1ccccc1NC(=O)CSc1nc2cc(OC)c(OC)cc2c2nc(CCn3c(C)nc4ccccc43)nn12	3.2µM
